Results on 14 compounds are retold here after PubChem BioAssay (EPA / NIEHS).

Each structure is given as a SMILES string. Results filed as inconclusive are left out. The source made the active and inactive calls. How the source made its calls: active means hit-call score of the fitted dose curve at least 0.9, where 1 is the maximum; inconclusive means response in the unintended direction; inactive means score below 0.9.

The nature of assay [1]: STM_H9_NormalizedViability: Cytotoxicity Assessment at 120 hours in the Stemina devTOX quickPredict H9 human embryonic stem cell (hESC)-based Assay (AID 2283784). In outline: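 Viability endpoint: background-corrected CellTiter-Fluor RFU expressed relative to the 0.1% DMSO mean on each plate. Undifferentiated H9 cells were treated with daily re-dosing and media change, and loss of signal was fitted.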

The subject of assay [2] is turtle Androgen Receptor (AR), gene 101947425. Kind of assay: ATG_trAR_XSP1: Attagene TRANS-FACTORIAL Multi-Species (XSP1) HepG2 Assay for turtle Androgen Receptor (AR) (AID 2283786). In a few lines:
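Partial androgen stimulation is provided by 3 nM 6-alpha-fluorotestosterone in a multi-species trans-factorial panel expressing a turtle AR–GAL4 fusion in HepG2. After 24 h, reporter mRNA is measured by RT-PCR and capillary electrophoresis and fitted upward against DMSO.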

Assay [3] in a line: ATG_M_06_XSP1: Attagene TRANS-FACTORIAL Multi-Species (XSP1) HepG2 Assay for M06 Transcription Factor (Internal Marker) (AID 2283790). In outline:
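This background-control readout tracks M06 reporter mRNA, measured by RT-PCR and capillary electrophoresis. HepG2 cells transiently carrying the GAL4-UAS reporter panel were dosed for 24 h with 3 nM 6-alpha-fluorotestosterone added for partial AR stimulation; increases were scored relative to DMSO.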

A short description of assay [4]: ATG_M_61_XSP1: Attagene TRANS-FACTORIAL Multi-Species (XSP1) HepG2 Assay for M61 Transcription Factor (Internal Marker) (AID 2283797). In a few lines:
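Background-control readout: reporter transcripts measured by RT-PCR and capillary electrophoresis 24 h after dosing transiently transfected HepG2 multi-reporter cells, with 3 nM 6-alpha-fluorotestosterone present. Fitted in the positive direction relative to DMSO.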

The target of assay [5] is Nuclear receptor subfamily 1 group I member 2 (Mus musculus) (UniProt O54915). Put plainly: ATG_mPXR_XSP1: Attagene TRANS-FACTORIAL Multi-Species (XSP1) HepG2 Assay for mouse Pregnane X Receptor (PXR) (AID 2283803). In a few lines:
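Transiently transfected HepG2 cells expressing a receptor-Gal4 chimera drive a GAL4-UAS reporter; 3 nM 6-alpha-fluorotestosterone included. Reporter mRNA read 24 h post-dose by RT-PCR and capillary electrophoresis; gain of signal relative to DMSO.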

Assay [6] addresses frog Thyroid hormone Receptor alpha (TRa), thra-a (gene 397942) (UniProt P15204). Put plainly: ATG_frTRa_XSP1: Attagene TRANS-FACTORIAL Multi-Species (XSP1) HepG2 Assay for frog Thyroid hormone Receptor alpha (TRa) (AID 2283804). In outline:
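Reporter transcript induction, measured by RT-PCR with 6-FAM labelling and capillary electrophoresis, 24 hr after dosing transiently transfected HepG2 cells expressing a frog TRa-GAL4 fusion; medium contained 3 nM 6-alpha-fluorotestosterone; increase over DMSO scored.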

The target of assay [7] is human Thyroid hormone Receptor alpha (TRa), THRA (gene 7067) (UniProt P10827). Put plainly: ATG_hTRa_XSP1: Attagene TRANS-FACTORIAL Multi-Species (XSP1) HepG2 Assay for human Thyroid hormone Receptor alpha (TRa) (AID 2283805). In outline:
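Reporter transcripts from the human TRa-Gal4 TRANS unit quantified by RT-PCR, fluorescent labeling and capillary electrophoresis after 24 hours of chemical exposure in transfected HepG2 cells; medium contains 3 nM 6-alpha-fluorotestosterone. Positive direction fit against DMSO.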

In assay [8] the test system is turtle Thyroid Hormone Receptor, alpha (TRa), gene 101949057. Kind of assay: ATG_trTRa_XSP1: Attagene TRANS-FACTORIAL Multi-Species (XSP1) HepG2 Assay for turtle Thyroid Hormone Receptor, alpha (TRa) (AID 2283806). In a few lines:
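After 24 h chemical exposure, reporter transcripts were measured by RT-PCR with fluorescent primer extension, HpaI digestion and capillary electrophoresis. Cells were transiently transfected HepG2 expressing exogenous NR-Gal4 chimeras; medium contained 3 nM 6-alpha-fluorotestosterone; fitted upward relative to DMSO.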

For assay [9], the target named is zebrafish Thyroid Hormone Receptor alpha (TRa), thraa (gene 30670) (UniProt Q98867). Kind of assay: ATG_zfTRa_XSP1: Attagene TRANS-FACTORIAL Multi-Species (XSP1) HepG2 Assay for zebrafish Thyroid Hormone Receptor alpha (TRa) (AID 2283807). In outline:
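Reporter transcripts driven by a chimeric zebrafish TRa–Gal4 protein were measured by RT-PCR with fluorescent labelling and capillary electrophoresis. These came from transiently transfected HepG2 cells after 24 h chemical exposure, with 3 nM 6-alpha-fluorotestosterone added; baseline was DMSO.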

The target of assay [10] is human Thyroid hormone Receptor beta (TRb), THRB (gene 7068) (UniProt P10828). Put plainly: ATG_hTRb_XSP1: Attagene TRANS-FACTORIAL Multi-Species (XSP1) HepG2 Assay for human Thyroid hormone Receptor beta (TRb) (AID 2283808). In a few lines:
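Readout is reporter mRNA induction measured by RT-PCR, fluorescent labelling and capillary electrophoresis, fitted upward relative to DMSO. Transiently transfected human HepG2 cells expressing NR-Gal4 chimeras were dosed for 24 h, medium containing 3 nM 6-alpha-fluorotestosterone.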

In assay [11] the target is zebrafish Thyroid Hormone Receptor beta (TRb), thrb (gene 30607) (UniProt Q9PVE4). Kind of assay: ATG_zfTRb_XSP1: Attagene TRANS-FACTORIAL Multi-Species (XSP1) HepG2 Assay for zebrafish Thyroid Hormone Receptor beta (TRb) (AID 2283809). In a few lines: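 HepG2 cells transiently transfected with multiplexed GAL4-UAS reporter units expressing chimeric zebrafish TRb–Gal4. Dosed 24 h with 3 nM 6-alpha-fluorotestosterone present; reporter mRNA measured by RT-PCR, HpaI digestion and capillary electrophoresis; gain of signal versus DMSO.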
Sequence of zebrafish Thyroid Hormone Receptor beta (TRb), thrb (gene 30607) (Q9PVE4 whole entry, looked up, the tested form may be a part): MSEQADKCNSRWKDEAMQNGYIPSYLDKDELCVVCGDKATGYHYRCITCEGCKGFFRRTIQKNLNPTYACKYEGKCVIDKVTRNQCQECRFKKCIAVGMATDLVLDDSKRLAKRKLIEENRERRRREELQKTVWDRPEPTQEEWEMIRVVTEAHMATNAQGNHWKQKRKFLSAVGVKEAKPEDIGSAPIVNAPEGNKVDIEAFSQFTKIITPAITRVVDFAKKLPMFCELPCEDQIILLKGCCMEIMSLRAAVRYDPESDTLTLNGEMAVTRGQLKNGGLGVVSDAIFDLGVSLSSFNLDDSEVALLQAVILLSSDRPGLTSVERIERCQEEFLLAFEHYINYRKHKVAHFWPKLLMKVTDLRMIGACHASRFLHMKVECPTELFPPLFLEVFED

Assay [12] can be described thus: ATG_XTT_Cytotoxicity_XSP1: Cytotoxicity Assessment in the Attagene TRANS-FACTORIAL Multi-Species (XSP1) HepG2 Assay (AID 2283810). In a few lines:
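XTT viability readout taken at 24 hours post-dosing in HepG2 liver cells co-treated with 3 nM 6-alpha-fluorotestosterone. Signal loss relative to DMSO controls reflects cytotoxicity.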

In assay [13] the target is Estrogen receptor beta (Homo sapiens) (UniProt Q92731). Put plainly: ATG_hERb_XSP1: Attagene TRANS-FACTORIAL Multi-Species (XSP1) HepG2 Assay for human Estrogen Receptor (ESR2) (AID 2283788). In outline: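 HepG2 cells transiently transfected with multiplexed GAL4-UAS reporter units carrying chimeric human ERβ-Gal4; 24 h compound exposure with 3 nM 6-alpha-fluorotestosterone present. Reporter mRNA quantified by RT-PCR, FAM labelling and capillary electrophoresis; gain-of-signal fitted versus DMSO.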

The target in assay [14] is GAL4 Transcription Factor (Internal Marker), GAL4 (gene 855828) (UniProt P04386). Put plainly: ATG_GAL4_XSP1: Attagene TRANS-FACTORIAL Multi-Species (XSP1) HepG2 Assay for GAL4 Transcription Factor (Internal Marker) (AID 2283789). In a few lines:
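This background-control endpoint measures GAL4-driven reporter mRNA via RT-PCR and capillary electrophoresis of labelled fragments. Transiently transfected HepG2 cells were treated 24 h, with 3 nM 6-alpha-fluorotestosterone included, and gain-of-signal was fitted against DMSO.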

Assay [15] can be described thus: ATG_M_19_XSP1: Attagene TRANS-FACTORIAL Multi-Species (XSP1) HepG2 Assay for M19 Transcription Factor (Internal Marker) (AID 2283798). In outline:
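Readout is reporter mRNA induction quantified via RT-PCR, 6-FAM labeling, HpaI digestion and capillary electrophoresis, fitted in the positive direction versus DMSO baseline. Transfected HepG2 cells exposed 24 h, medium including 3 nM 6-alpha-fluorotestosterone.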

Assay [16] is described as follows: ATG_M_32_XSP1: Attagene TRANS-FACTORIAL Multi-Species (XSP1) HepG2 Assay for M32 Transcription Factor (Internal Marker) (AID 2283799). In outline:
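Reporter transcripts from the M32 internal-control unit measured by RT-PCR, FAM labelling, HpaI digestion and capillary electrophoresis after 24 h compound exposure of transfected HepG2, 3 nM 6-alpha-fluorotestosterone included; DMSO baseline, positive-direction fit.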

For assay [17], the target named is Peroxisome proliferator-activated receptor gamma (Homo sapiens) (UniProt P37231). Kind of assay: ATG_hPPARg_XSP1: Attagene TRANS-FACTORIAL Multi-Species (XSP1) HepG2 Assay for human Peroxisome Proliferator-activated Receptor gamma (PPARg) (AID 2283800). In outline:
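Reporter mRNA induction, measured by RT-PCR with capillary electrophoresis 24 h after dosing, scored as gain over DMSO. Transfected HepG2 cells express exogenous NR-Gal4 chimeras driving GAL4-UAS reporters; medium includes 3 nM 6-alpha-fluorotestosterone.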

The subject of assay [18] is zebrafish Peroxisome Proliferator-activated Receptor gamma (PPARg), gene 557037. Kind of assay: ATG_zfPPARg_XSP1: Attagene TRANS-FACTORIAL Multi-Species (XSP1) HepG2 Assay for zebrafish Peroxisome Proliferator-activated Receptor gamma (PPARg) (AID 2283801). In a few lines: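 Trans-activation readout of chimeric zebrafish PPARg–GAL4 in transiently transfected human HepG2 cells, 24 h chemical exposure (medium includes 3 nM 6-alpha-fluorotestosterone). Reporter transcripts measured by RT-PCR and capillary electrophoresis, fitted as gain over DMSO.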

For assay [19], the target named is mouse Peroxisome Proliferator-activated Receptor gamma (PPARg), Pparg (gene 19016) (UniProt P37238). Put plainly: ATG_mPPARg_XSP1: Attagene TRANS-FACTORIAL Multi-Species (XSP1) HepG2 Assay for mouse Peroxisome Proliferator-activated Receptor gamma (PPARg) (AID 2283802). In a few lines:
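Readout is reporter mRNA induction, measured by RT-PCR with 6-FAM labelling, HpaI digestion and capillary electrophoresis, 24 h post-dose relative to DMSO. Transient multi-reporter transfection of human HepG2 with mouse PPARg–GAL4 fusion; 3 nM 6-alpha-fluorotestosterone included.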

The target in assay [20] is AR (gene 367) (UniProt P10275). Kind of assay: ACEA_AR_antagonist_80hr: ACEA Biosciences xCELLigence Real-Time Cell Analysis on Androgen Receptor Antagonism for Proliferation (AID 2283787).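 Further: 22Rv1 human prostate cancer cells with growth followed by electrical impedance; hits lower the impedance growth signal relative to DMSO.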 In outline: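 Impedance-based real-time growth of 22Rv1 prostate cells, read 80 h after dosing. Eight concentrations, 1:4 series, top 100 uM final (0.5% DMSO), n = 2; signal decrease scored against DMSO.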
Sequence of AR (gene 367) (P10275 whole entry, looked up): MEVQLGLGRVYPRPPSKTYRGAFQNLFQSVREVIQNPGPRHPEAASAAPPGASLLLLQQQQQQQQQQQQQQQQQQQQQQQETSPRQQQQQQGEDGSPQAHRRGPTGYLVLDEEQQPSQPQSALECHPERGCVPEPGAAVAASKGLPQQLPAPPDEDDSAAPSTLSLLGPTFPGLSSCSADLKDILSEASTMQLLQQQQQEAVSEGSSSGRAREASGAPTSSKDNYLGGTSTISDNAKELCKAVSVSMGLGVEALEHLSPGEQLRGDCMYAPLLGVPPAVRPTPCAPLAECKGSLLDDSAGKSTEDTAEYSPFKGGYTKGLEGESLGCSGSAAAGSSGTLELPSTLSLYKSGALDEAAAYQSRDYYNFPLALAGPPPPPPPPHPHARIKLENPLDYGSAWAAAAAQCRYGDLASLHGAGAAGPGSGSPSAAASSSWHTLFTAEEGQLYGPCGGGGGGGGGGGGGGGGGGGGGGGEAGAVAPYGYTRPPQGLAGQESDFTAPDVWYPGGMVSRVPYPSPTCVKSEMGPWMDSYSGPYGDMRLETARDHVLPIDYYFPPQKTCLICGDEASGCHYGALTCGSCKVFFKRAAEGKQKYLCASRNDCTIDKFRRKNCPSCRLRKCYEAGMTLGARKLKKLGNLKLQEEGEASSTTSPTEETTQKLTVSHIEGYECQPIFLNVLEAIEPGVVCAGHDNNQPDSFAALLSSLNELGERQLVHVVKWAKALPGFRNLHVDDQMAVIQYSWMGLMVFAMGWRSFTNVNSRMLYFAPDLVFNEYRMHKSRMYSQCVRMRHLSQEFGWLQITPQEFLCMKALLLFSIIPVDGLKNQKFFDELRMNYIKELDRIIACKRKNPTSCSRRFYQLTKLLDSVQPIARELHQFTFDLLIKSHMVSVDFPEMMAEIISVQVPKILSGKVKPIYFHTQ

Sequence of zebrafish Thyroid Hormone Receptor alpha (TRa), thraa (gene 30670) (Q98867 whole entry, looked up, the tested form may be a part): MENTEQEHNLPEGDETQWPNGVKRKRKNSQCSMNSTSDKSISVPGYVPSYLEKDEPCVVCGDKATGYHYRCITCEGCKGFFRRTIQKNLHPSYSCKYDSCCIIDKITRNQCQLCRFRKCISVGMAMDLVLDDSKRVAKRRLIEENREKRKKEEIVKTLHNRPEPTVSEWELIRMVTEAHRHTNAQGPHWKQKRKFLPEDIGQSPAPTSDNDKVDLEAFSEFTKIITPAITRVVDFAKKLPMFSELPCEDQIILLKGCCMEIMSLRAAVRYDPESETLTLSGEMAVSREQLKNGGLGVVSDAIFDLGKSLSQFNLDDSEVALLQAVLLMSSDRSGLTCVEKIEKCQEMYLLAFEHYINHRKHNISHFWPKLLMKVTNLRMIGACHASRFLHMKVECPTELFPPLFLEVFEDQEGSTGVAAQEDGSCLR
Sequence of human Thyroid hormone Receptor alpha (TRa), THRA (gene 7067) (P10827 whole entry, looked up, the tested form may be a part): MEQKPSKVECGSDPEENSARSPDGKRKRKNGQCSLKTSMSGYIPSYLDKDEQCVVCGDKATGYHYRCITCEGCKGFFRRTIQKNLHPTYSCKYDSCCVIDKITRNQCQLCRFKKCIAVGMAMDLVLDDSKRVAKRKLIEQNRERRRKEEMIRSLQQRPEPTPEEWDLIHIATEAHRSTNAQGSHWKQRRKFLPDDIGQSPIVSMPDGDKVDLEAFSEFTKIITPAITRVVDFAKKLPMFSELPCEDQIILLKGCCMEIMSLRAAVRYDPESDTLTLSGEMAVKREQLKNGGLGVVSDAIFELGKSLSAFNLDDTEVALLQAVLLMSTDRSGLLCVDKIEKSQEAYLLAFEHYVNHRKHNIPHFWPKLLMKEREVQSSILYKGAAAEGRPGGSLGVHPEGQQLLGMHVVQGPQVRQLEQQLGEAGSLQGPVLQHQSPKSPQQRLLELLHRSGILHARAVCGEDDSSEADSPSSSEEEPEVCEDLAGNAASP
Sequence of human Thyroid hormone Receptor beta (TRb), THRB (gene 7068) (P10828 whole entry, looked up, the tested form may be a part): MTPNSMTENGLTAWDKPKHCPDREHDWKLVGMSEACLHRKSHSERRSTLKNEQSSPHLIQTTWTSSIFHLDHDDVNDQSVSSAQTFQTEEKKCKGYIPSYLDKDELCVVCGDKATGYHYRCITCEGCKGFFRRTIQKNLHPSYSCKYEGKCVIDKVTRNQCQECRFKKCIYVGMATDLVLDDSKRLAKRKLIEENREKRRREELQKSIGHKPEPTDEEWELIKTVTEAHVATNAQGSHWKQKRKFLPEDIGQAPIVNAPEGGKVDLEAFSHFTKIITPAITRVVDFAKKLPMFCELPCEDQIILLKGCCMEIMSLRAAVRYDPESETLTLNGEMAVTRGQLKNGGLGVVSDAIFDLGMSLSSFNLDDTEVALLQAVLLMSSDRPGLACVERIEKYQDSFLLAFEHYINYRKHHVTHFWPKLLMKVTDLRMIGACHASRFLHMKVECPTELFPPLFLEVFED
Sequence of Nuclear receptor subfamily 1 group I member 2 (Mus musculus) (O54915 whole entry, looked up, the tested form may be a part): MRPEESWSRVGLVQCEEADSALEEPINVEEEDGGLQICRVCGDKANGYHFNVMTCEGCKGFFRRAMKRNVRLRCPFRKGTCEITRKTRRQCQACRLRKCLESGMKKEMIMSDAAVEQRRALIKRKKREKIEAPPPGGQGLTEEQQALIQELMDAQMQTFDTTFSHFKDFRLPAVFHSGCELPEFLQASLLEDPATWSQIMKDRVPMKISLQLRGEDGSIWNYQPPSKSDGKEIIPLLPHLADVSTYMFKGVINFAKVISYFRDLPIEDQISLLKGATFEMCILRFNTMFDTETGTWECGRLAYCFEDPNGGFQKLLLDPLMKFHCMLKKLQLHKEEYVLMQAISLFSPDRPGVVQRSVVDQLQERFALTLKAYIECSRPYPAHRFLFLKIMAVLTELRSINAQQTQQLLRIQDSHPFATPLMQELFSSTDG
Sequence of GAL4 Transcription Factor (Internal Marker), GAL4 (gene 855828) (P04386 whole entry, looked up, the tested form may be a part): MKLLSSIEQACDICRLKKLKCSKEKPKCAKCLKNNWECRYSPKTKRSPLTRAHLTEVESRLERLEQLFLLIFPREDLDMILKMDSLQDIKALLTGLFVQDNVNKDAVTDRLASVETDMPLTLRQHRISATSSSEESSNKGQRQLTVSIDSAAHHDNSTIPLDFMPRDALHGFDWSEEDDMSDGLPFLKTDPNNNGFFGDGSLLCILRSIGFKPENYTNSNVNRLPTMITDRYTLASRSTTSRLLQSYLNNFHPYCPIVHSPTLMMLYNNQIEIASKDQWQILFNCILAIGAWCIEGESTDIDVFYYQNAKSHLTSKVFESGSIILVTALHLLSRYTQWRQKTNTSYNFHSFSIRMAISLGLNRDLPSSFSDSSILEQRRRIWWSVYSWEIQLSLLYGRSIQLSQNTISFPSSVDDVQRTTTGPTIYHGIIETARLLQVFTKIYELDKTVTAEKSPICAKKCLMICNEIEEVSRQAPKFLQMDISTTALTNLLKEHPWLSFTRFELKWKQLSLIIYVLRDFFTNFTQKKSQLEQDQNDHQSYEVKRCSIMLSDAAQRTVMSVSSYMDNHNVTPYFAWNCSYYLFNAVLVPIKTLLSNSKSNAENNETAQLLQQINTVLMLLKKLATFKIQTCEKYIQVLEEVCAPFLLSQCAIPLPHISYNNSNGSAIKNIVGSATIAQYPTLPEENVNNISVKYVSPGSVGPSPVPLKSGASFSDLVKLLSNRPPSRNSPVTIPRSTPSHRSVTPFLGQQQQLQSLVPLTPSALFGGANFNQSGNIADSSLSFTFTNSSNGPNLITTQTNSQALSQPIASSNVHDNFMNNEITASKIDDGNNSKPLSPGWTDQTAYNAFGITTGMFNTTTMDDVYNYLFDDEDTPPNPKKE
Sequence of Peroxisome proliferator-activated receptor gamma (Homo sapiens) (P37231 whole entry, looked up, the tested form may be a part): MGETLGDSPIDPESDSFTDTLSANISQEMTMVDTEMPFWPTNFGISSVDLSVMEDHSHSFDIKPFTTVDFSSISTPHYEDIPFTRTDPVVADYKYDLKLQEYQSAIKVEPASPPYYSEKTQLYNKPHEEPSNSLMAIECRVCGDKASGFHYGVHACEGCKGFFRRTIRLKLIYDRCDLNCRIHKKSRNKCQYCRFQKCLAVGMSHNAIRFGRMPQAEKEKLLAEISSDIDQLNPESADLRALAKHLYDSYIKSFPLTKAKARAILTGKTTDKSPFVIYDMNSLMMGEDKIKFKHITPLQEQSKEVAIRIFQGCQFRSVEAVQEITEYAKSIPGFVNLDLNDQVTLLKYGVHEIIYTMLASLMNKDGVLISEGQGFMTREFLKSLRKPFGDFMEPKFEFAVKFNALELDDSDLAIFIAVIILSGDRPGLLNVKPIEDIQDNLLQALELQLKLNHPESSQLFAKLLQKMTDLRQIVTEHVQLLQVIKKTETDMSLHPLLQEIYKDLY
Sequence of frog Thyroid hormone Receptor alpha (TRa), thra-a (gene 397942) (P15204 whole entry, looked up, the tested form may be a part): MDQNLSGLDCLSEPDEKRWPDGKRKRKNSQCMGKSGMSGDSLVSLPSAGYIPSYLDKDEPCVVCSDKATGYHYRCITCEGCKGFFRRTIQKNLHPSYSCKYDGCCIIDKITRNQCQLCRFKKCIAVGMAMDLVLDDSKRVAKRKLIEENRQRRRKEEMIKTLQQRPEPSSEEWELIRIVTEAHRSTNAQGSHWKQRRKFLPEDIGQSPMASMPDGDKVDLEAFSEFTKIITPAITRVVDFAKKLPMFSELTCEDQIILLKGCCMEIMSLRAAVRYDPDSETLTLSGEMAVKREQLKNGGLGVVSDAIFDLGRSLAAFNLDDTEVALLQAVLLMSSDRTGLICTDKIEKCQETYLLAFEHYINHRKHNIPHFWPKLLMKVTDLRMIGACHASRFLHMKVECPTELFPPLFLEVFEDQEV

As for `CO/C=C(/C(=O)OC)c1ccccc1COc1cccc(C(F)(F)F)n1`, the outcome in [1] was inactive.

For the compound `C[C@]12CCC(=O)C=C1CC[C@@H]1[C@@H]2CC[C@@]2(C)[C@H]1CC[C@]2(C)O`, the AC50 (commonly the concentration at which the activity in the assay is half-maximal) in [2] is 0.0018 µM (active). Besides, the outcome in assay [3], in [4], in [5], in assay [6], in assay [7] and in [8] was inactive. Moreover, the call in [9], in assay [10], in [11] and in assay [12] was inactive.

On to `CCC(C)c1cc([N+](=O)[O-])cc([N+](=O)[O-])c1O` (stereo not given), for which the outcome in assay [1] was inactive.

In the case of `CC(C)(c1ccccc1)c1ccc(O)cc1`, the AC50 in [13] was 0.227 µM (active). Also, the outcome in assay [14], in assay [15], in assay [16], in assay [17], in assay [18] and in assay [19] was inactive. The call in [5], in assay [7], in assay [8], in [9], in [10] and in assay [11] was inactive. Further, in assay [12], the result was inactive.

On to `CCOCCOC(C)=O`, for which the result in assay [1] was inactive.

In the case of `CCSC(=O)N(CC)C1CCCCC1`, in assay [1], the result was inactive.

`C=CC(N)=O`: in assay [1], the outcome was inactive.

With `Clc1ccc(C(c2ccccc2Cl)C(Cl)(Cl)Cl)cc1` (stereo not given), the AC50 was 88.7 µM (active) in [1] and 2.03 µM (active) in assay [5]. Further, the outcome in assay [13], in assay [14], in assay [15], in assay [16], in [17] and in [7] was inactive. Besides, the compound was called inactive in assay [8], in assay [9], in assay [10], in [11] and in [12].

In the case of `C1CC2OC2CC1C1CO1` (stereo not given), the AC50 in assay [1] was 74.5 µM (active).

Consider `ClC1=C(Cl)[C@]2(Cl)[C@@H]3[C@H]4C[C@H]([C@@H]5O[C@H]45)[C@@H]3[C@@]1(Cl)C2(Cl)Cl`, for which the AC50 in assay [1] was 88.1 µM (active).

In the case of `CCCCCCCCOC(=O)c1ccccc1C(=O)OCCCCCCCC`, the AC50 in [20] was 50 µM (active).

`CCNc1nc(NC(C)C)nc(SC)n1`: the outcome in assay [1] and in assay [20] was inactive.

In the case of `CCOC(=O)C(O)(c1ccc(Cl)cc1)c1ccc(Cl)cc1`, the AC50 in assay [20] was 19.2 µM (active).

For `O=C(N[C@H]1CN2CCC1CC2)c1cc2ccoc2cn1`, in assay [20], the AC50 is 33.1 µM (active).
